HP1b chromo inh = inhibitors of HP1-beta chromodomain binding to methylated histone tails; AlphaScreen HP1-beta / biotin-H3K9me3 peptide binding; Potency, µM (doses to about 114 µM), hits mostly inhibitors; 390,000 tested, 0.56% active; also: nearly all actives have a fitted effect of over 70% in size
Target sequence (P83916 whole entry, looked up): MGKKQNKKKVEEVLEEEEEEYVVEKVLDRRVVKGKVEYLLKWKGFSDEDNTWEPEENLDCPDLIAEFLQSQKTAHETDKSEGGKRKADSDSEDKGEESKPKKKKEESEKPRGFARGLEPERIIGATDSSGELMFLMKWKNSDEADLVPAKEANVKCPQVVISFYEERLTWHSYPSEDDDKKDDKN
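HP1-beta protein (50 nM final) preincubated 30 min at room temperature with biotinylated H3(1-18)K9me3 peptide (50 nM) in PBS pH 7.4, 0.01% Tween-20, then compound added for 30 min. AlphaScreen streptavidin donor/nickel chelate acceptor beads (10 ug/mL final), 30 min dark, luminescence read.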
PLK1 PBD block = PLK1 (human) polo-box domain binding inhibition; Plk1 PBD binding of FITC phosphopeptide, fluorescence polarization; Potency, µM, hits mostly inhibitors; 360,000 tested, 2.8% active; AID 720504; also: series mostly up to about 57 µM; nearly all actives have a fitted effect of over 65% in size
JMJD2A Tudor inh = blocks the human JMJD2A Tudor domain; O75164; AlphaScreen JMJD2A-Tudor / H3K4me3 peptide binding; Potency, µM (top dose mostly 114 µM), hits mostly inhibitors; 390,000 tested, 4.4% active; also: nearly all actives have a fitted effect of over 50% in size
BAZ2B inh = BAZ2B (human) inhibition. Q9UIF8. AlphaScreen BAZ2B-H3K14Ac peptide displacement. Potency, µM (titrated, usually from 114 µM), hits mostly inhibitors. 360,000 tested, 4.4% active. AID 504333; also: nearly all actives have a fitted effect of over 60% in size
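Complex of BAZ2B and biotin-H3K14Ac (50 nM apiece) forms over 30 min at RT, then faces library compounds up to 110 uM for another 30 min; AlphaScreen beads added, 20 min dark incubation, luminescence read.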
Sfp inh = blocks B. subtilis Sfp PPTase activity. Q9F4F7. Potency, µM, hits mostly inhibitors. AID 1490. 310,000 tested, 3.5% active. Biochemical Sfp PPTase activity, qHTS;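 also: the enzyme is Sfp with the accession as filed and its product quenches rhodamine fluorescence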
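Step 1, compound plus 15 nM Sfp-PPTase, 15 min, room temperature. Step 2, add rhodamine-CoA (5 uM) and BHQ-2-YbbR (12.5 uM). Step 3, read 525/598 nm fluorescence at 0 and 30 min.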
G9a inh = inhibitors of human histone lysine methyltransferase G9a. 350,000 tested, 8.8% active. Q96KQ7. G9a H3K9 monomethylation, AlphaScreen, 2 h. Potency, µM (top dose mostly 102 µM), hits mostly inhibitors; also: nearly all actives have a fitted effect of over 75% in size
Target sequence (Q96KQ7 913-1193 limits assumed): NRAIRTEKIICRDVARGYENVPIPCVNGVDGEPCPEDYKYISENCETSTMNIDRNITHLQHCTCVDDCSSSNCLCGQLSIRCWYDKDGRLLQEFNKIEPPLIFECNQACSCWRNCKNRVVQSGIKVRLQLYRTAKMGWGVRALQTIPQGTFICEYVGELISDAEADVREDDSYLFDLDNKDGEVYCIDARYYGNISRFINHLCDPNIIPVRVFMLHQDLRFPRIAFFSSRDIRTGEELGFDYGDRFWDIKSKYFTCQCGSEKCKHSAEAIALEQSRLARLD
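Signal arises when biotinylated H3K9 peptide, once monomethylated, bridges streptavidin donor and antibody-captured acceptor beads. Enzyme at 20 nM was preincubated 15 min with test compounds; peptide 500 nM and SAM 20 uM then reacted for 2 h.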
Large screens that a line does not name were inactive. The list is not random: actives were taken first. Their share in the collection is about 12%. Calls follow the shape of the dose curve; as a rule, active = well fitted curve in the direction sought with a large enough effect; inconclusive = small, poorly fitted or top-dose-only effect, or another doubt; inactive = no such curve, though single readings can be large; an effect the other way counts as inactive or inconclusive.

O=C(CSc1nc(-c2ccc(F)cc2)cc(C(F)(F)F)n1)NCc1cccs1	none
O=c1oc2cc([N+](=O)[O-])ccc2nc1/C=C(O)/C=C/c1ccccc1	BAZ2B inh 50.1µM, Sfp inh 50.1µM, G9a inh 35.5µM (no result: HP1b chromo inh, PLK1 PBD block, JMJD2A Tudor inh)
COc1ccc2nc(NC3=NCCC3)sc2c1	none
[O-][n+]1ccccc1SSc1cccc[n+]1[O-]	Sfp inh 0.708µM, G9a inh 1.26µM (no result: HP1b chromo inh, PLK1 PBD block, JMJD2A Tudor inh, BAZ2B inh)
O=[N+]([O-])c1ccc(N=Nc2c(Cl)cc(O)cc2Cl)cc1	HP1b chromo inh 13µM, PLK1 PBD block inconclusive, JMJD2A Tudor inh 11µM, BAZ2B inh 8.9µM, G9a inh 10µM
CC(C)(C)C1CCC(OCC(O)CN2CCN(c3ccccn3)CC2)CC1 (stereo not given)	JMJD2A Tudor inh inconclusive, BAZ2B inh inconclusive, G9a inh 32µM
COc1ccc(CN2C(=O)c3cccnc3C2=O)cc1S(=O)(=O)NC1CCCCC1	BAZ2B inh 79.4µM
COc1ccc(NC(=O)CSc2nnc(NC(=O)c3ccccc3C(=O)O)s2)cc1	PLK1 PBD block 16.8µM, JMJD2A Tudor inh 50.1µM, G9a inh inconclusive
Cc1ccc(NC(=O)CSc2nnc([C@H](C)NC(=O)OC(C)(C)C)o2)c(C)c1	none
Cc1ccc(N2CCCC2=O)cc1S(=O)(=O)N1CCOCC1	none
COc1ccc(C(=O)Nc2cc(C)c(NC(=O)c3ccccn3)cn2)cc1	G9a inh 45µM
CC1(C)CC2CC(C)(CN2Cc2cccc([N+](=O)[O-])c2)C1 (stereo not given)	HP1b chromo inh inconclusive, JMJD2A Tudor inh 20µM, BAZ2B inh inconclusive, Sfp inh inconclusive (no result: G9a inh)
S=C1NCN(Cc2ccco2)CN1c1cccc2ccccc12	none
CC(=O)OC[C@@H]1O[C@@H](O/N=C2/C[C@@H](O)[C@@H](O)[C@@H]3[C@H]4C(=O)N(c5ccc(F)cc5F)C(=O)[C@@H]4CC[C@@H]23)[C@H](OC(C)=O)[C@H](OC(C)=O)[C@@H]1OC(C)=O	none (no result: HP1b chromo inh, PLK1 PBD block, JMJD2A Tudor inh, BAZ2B inh, G9a inh)
COc1ccc(C)cc1NC(=O)CSc1nc(=O)n(Cc2ccccn2)c2c1CCC2	G9a inh inconclusive (no result: PLK1 PBD block, Sfp inh)
COc1ccc(C(C#N)N2CCCCCC2)cc1OC (stereo not given)	none
Cn1c(CCNC(=O)OC(C)(C)C)n[nH]c1=S	JMJD2A Tudor inh 40µM, G9a inh inconclusive
CCc1nnc(N/N=C/c2c(F)cccc2Cl)n1N	G9a inh 45µM
Cc1cccc2cccnc12	none (no result: Sfp inh)
Cn1c(=O)cc(SCC(=O)N2CCN(c3ccccc3F)CC2)c2ccc(Cl)cc21	G9a inh inconclusive (no result: PLK1 PBD block, BAZ2B inh, Sfp inh)
COc1ccc(N2CCN(CCCNC(=O)Cn3c(=O)c4cccn4c4cccnc43)CC2)cc1	JMJD2A Tudor inh 50µM, BAZ2B inh 32µM, G9a inh 40µM
O=C(NCCN1CCN(c2cccc(Cl)c2)CC1)c1ccc(CSc2nc3ccncc3[nH]2)cc1	JMJD2A Tudor inh 44.7µM, BAZ2B inh inconclusive, G9a inh 50.1µM
Cc1[nH]c2ccccc2c1-c1csc(NC(=O)CSCCO)n1	JMJD2A Tudor inh inconclusive, BAZ2B inh inconclusive, G9a inh 71µM
CCN(CC)c1cc2c(cc1F)c(=O)c(S(=O)(=O)c1ccc(OC)cc1)cn2CC	none (no result: PLK1 PBD block, Sfp inh)
Cc1ccc(S(=O)(=O)Nc2cc(=O)[nH]c(SCc3ccccc3Cl)n2)cc1	JMJD2A Tudor inh 56.2µM
O=C(CC1C(=O)NCCN1Cc1cccc(Oc2ccccc2)c1)NCCn1cccn1 (stereo not given)	none
COc1ccc(/C=C/C(=O)c2cc(Br)ccc2O)cc1OC	BAZ2B inh inconclusive, G9a inh 25.1µM
COc1ccccc1N1CCN(CC(O)COc2ccc(Cl)c(C)c2)CC1 (stereo not given)	JMJD2A Tudor inh 89µM, BAZ2B inh inconclusive, G9a inh inconclusive (no result: PLK1 PBD block, Sfp inh)
Cc1ccc(Nc2nc(NCCO)c3ccccc3n2)cc1C	Sfp inh 79µM, G9a inh 79µM
COc1cc(C(C2C(=O)CC(C)(C)CC2=O)C2C(=O)CC(C)(C)CC2=O)ccc1OC(C)=O	PLK1 PBD block inconclusive (no result: BAZ2B inh, Sfp inh, G9a inh)
COc1cc(C(=O)NCC2CCCO2)ccc1OCc1ccccc1Cl (stereo not given)	none (no result: G9a inh)
O=C(CSc1ccc(Cl)cc1)N1CCCC1	PLK1 PBD block 23.8µM, JMJD2A Tudor inh inconclusive
COc1ccc(N2CCN(C(CNC(=O)C(=O)NC3CCCC3)c3ccco3)CC2)cc1 (stereo not given)	G9a inh 7.1µM (no result: Sfp inh)
CNC1CCC(c2ccc(Cl)c(Cl)c2)c2ccccc21 (stereo not given)	none (no result: HP1b chromo inh, PLK1 PBD block, JMJD2A Tudor inh, BAZ2B inh)
COc1ccc(NC(=O)CCS(=O)(=O)c2cccc3nonc23)cc1	none
COc1ccc2c(c1)C(=O)N(Cc1ccccc1)C(=O)C2(C)C	none
Cc1ccc(N2C(=O)c3ccccc3C2C(=O)c2cc(C)ccc2O)cc1 (stereo not given)	HP1b chromo inh inconclusive, JMJD2A Tudor inh inconclusive, Sfp inh inconclusive, G9a inh 7.9µM
CC1CCc2c(sc3nnn(CCCCOc4ccc(Cl)cc4)c(=O)c23)C1 (stereo not given)	JMJD2A Tudor inh inconclusive, G9a inh 12.6µM (no result: PLK1 PBD block, Sfp inh)
CC(=O)C1=C(O)C(=O)N(Cc2cccnc2)C1c1ccccc1Cl (stereo not given)	none
O=C(O)c1cc(N/N=C/c2ccc(-c3ccc(F)cc3)o2)ccc1Cl	PLK1 PBD block inconclusive, BAZ2B inh inconclusive, G9a inh 50.1µM
CCn1c(CSCc2ccccc2)n[nH]c1=S	JMJD2A Tudor inh 18µM, G9a inh 7.1µM
COc1cc(C(=S)N2CCC(C(N)=O)CC2)ccc1O	PLK1 PBD block 27µM, Sfp inh 20µM, G9a inh inconclusive
COc1ccccc1NC(=O)CSc1ccc(-c2ccco2)nn1	BAZ2B inh inconclusive, Sfp inh 44.7µM, G9a inh inconclusive
Cc1cccc(CNC(=O)CN2C(=O)CCCc3ccccc32)c1	none (no result: PLK1 PBD block, Sfp inh)
COc1ccc(NC(=O)c2cc(-c3ccco3)on2)c(OC)c1	none
COc1ccccc1-c1nc(C#N)c(N2CCc3ccccc3C2)o1	HP1b chromo inh inconclusive, JMJD2A Tudor inh inconclusive, BAZ2B inh 10µM, G9a inh inconclusive
Cc1cccc(-n2ccc(=O)c(C(=O)O)n2)c1	none

Source: PubChem BioAssay
